Active and inactive are the calls of the source. No stated cut-off is given here; in the data, active means fold change permeability below about 0.7 or above about 1.3; inactive means in between.
Experiment: modulators of brain endothelial barrier permeability, primary screen, cell-based, FITC-avidin fluorescence, HTS (AID 1963498); further: test concentration not given here
Details: actives lie on both sides

Question: For `Clc1ccc(N2CCN(Cc3cc4ccccn4n3)CC2)cc1`, which fold change permeability is on record?
Answer: The fold change permeability was 1.3 (active).

Question: With `CC(=O)N[C@@H](CS)C(=O)O` as the compound, how does the fold change permeability read?
Answer: The fold change permeability was 1.1 (inactive).

Question: With `C=C(Cc1ccccc1Cl)C(=O)OCC` as the compound, how does the fold change permeability read?
Answer: Its fold change permeability is 1 (inactive).

Question: For `Cc1cc2nc(NCCCO)n(CC(=O)c3cc(C(C)(C)C)c(O)c(C(C)(C)C)c3)c2cc1C`, which fold change permeability is on record?
Answer: The fold change permeability was 1.1 (inactive).

Question: With `O=C(O)C1=CC(=C(c2ccc(O)c(C(=O)O)c2)c2ccc(O)c(C(=O)O)c2)C=CC1=O` as the compound, how does the fold change permeability read?
Answer: Its fold change permeability is 0.9 (inactive).

Question: Which fold change permeability does the source give for `COCC(=O)O[C@]1(CCN(C)CCCc2nc3ccccc3[nH]2)CCc2cc(F)ccc2[C@@H]1C(C)C` here?
Answer: The fold change permeability was 1.5 (active).

Question: Which fold change permeability does the source give for `CC(C)(Oc1ccc(CCNC(=O)c2ccc(Cl)cc2)cc1)C(=O)O` here?
Answer: The fold change permeability was 0.9 (inactive).

Question: Which fold change permeability does the source give for `O=C(O)/C=C/c1ccc(O)c(O)c1` here?
Answer: Its fold change permeability is 0.8 (inactive).

Question: For `O=NN(CCCl)C(=O)NCCCl`, which fold change permeability is on record?
Answer: Its fold change permeability is 1 (inactive).

Question: Which fold change permeability does the source give for `O=C(O)[C@H](CC(=O)N1C[C@H]2CCCC[C@H]2C1)Cc1ccccc1` here?
Answer: Its fold change permeability is 1.2 (inactive).

Question: With `NCc1c[nH]c(=S)n1[C@H]1CCc2c(F)cc(F)cc2C1` as the compound, how does the fold change permeability read?
Answer: The fold change permeability was 1.4 (active).

Question: For `COc1cc(C[C@H](C)[C@H](C)Cc2ccc3c(c2)OCO3)ccc1O`, which fold change permeability is on record?
Answer: Its fold change permeability is 1.7 (active).

Question: Which fold change permeability does the source give for `CC1(C)OC(=O)C(c2cccc(F)c2)=C1c1ccc(S(C)(=O)=O)cc1` here?
Answer: The fold change permeability was 0.9 (inactive).

Question: Which fold change permeability does the source give for `O=C1CCC(N2C(=O)c3ccccc3C2=O)C(=O)N1` (configuration not stated) here?
Answer: Its fold change permeability is 1.6 (active).

Question: For `O=P(O)(O)C(O)(Cn1ccnc1)P(=O)(O)O`, which fold change permeability is on record?
Answer: Its fold change permeability is 0.8 (inactive).

Question: For `COc1ccc(OCC2c3cc(OC)c(OC)cc3CCN2C(=O)c2cccc(Cl)c2)cc1` (configuration not stated), which fold change permeability is on record?
Answer: Its fold change permeability is 1.6 (active).

Question: Which fold change permeability does the source give for `Nc1ncnc2c1ncn2C1CCCC1` here?
Answer: The fold change permeability was 0.9 (inactive).

Reference: PubChem BioAssay
